{"source": "PubChem BioAssay AID1863", "about": "(Southern Research Specialized Biocontainment Screening …, 2009)", "note": "Among all 300,000 compounds or so, about 480 (0.16%) were called active. The list is a sample of the results. Entries with a potency or affinity are not part of this list. Unmarked numbers belong to inactive results.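 The calls were made as follows: active = inhibition over 29.93%, a cutoff 3 SD above the screen mean, later confirmed by dose response; inconclusive = inhibition over 29.93% but no dose response follow-up; inactive = inhibition at most 29.93% or unconfirmed.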", "data": [{"test": "inhibitors of PhoP regulon expression, primary screen, Salmonella Typhimurium, GFP reporter (AID 1863);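 also: 0% = low Mg2+ inducing control and 100% = high Mg2+ repressing control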", "conditions": "S. Typhimurium PhoP-regulated promoter GFP reporter, 4 h; at 50 µM; stronger effect = higher value", "units": {"inhibition": "%"}, "values": [{"compound": "COc1ccc2c(c1)C(=NNC(=O)c1ccccn1)c1cc(OC)ccc1-2", "inhibition": -4.06}, {"compound": "O=C(NN=C1c2ccccc2-c2ccccc21)c1ccccn1", "inhibition": 9.9}, {"compound": "Cc1ccccc1CS(=O)(=O)c1ccc(C(=O)N2CCC(C)CC2)cc1[N+](=O)[O-]", "inhibition": 1.32}, {"compound": "Cn1c2c(c(=O)n(C)c1=O)C(c1ccc(Br)cc1)Nc1ccccc1O2", "note": "(stereo not drawn)", "inhibition": -10.1}, {"compound": "Cc1ccc(C(C[N+](=O)[O-])n2nc(C)cc2C)cc1", "note": "(stereo not drawn)", "inhibition": 4.29}, {"compound": "Cc1cc(C)n(C(C[N+](=O)[O-])c2ccc(Cl)cc2)n1", "note": "(stereo not drawn)", "inhibition": 16.6}, {"compound": "COc1ccc(-c2cc(C(=O)OCC(=O)NC(C)C)c3ccccc3n2)cc1", "inhibition": 6.33}, {"compound": "COCCN(C(=O)COC(=O)c1ccc2c(c1)OCCO2)c1c(N)n(Cc2ccccc2)c(=O)[nH]c1=O", "inhibition": 0.22}, {"compound": "CCOC(=O)C1CCCN(C(=O)c2ccc(-c3ccc([N+](=O)[O-])cc3)o2)C1", "note": "(stereo not drawn)", "inhibition": 3.02}, {"compound": "CSc1ncccc1C(=O)Nc1nc2ccc(Oc3ccccc3)cc2s1", "inhibition": -15.8}, {"compound": "Cc1ccc2nc(N(CCCN(C)C)C(=O)CCc3ccccc3)sc2c1", "inhibition": -4.17}, {"compound": "CN(C)CCCN(C(=O)CCc1ccccc1)c1nc2ccc(Br)cc2s1", "inhibition": 10.9}, {"compound": "C=CCN1CCN(C(=O)c2oc3ccccc3c2C)CC1", "inhibition": -3.66}, {"compound": "Cc1ccc(NC2CCCN(C(=O)c3cn(C)c4ccccc34)C2)cc1C", "note": "(stereo not drawn)", "inhibition": 0.88}, {"compound": "Cc1ccc(C(NC(=O)C(C)C)c2cc([N+](=O)[O-])c3cccnc3c2O)cc1", "note": "(stereo not drawn)", "inhibition": 9.47}, {"compound": "CC(=O)NC(c1ccccc1)c1cc([N+](=O)[O-])c2cccnc2c1O", "note": "(stereo not drawn)", "inhibition": 4.87}, {"compound": "CC(C)C(=O)NC(c1cccs1)c1cc([N+](=O)[O-])c2cccnc2c1O", "note": "(stereo not drawn)", "inhibition": 2.63}, {"compound": "CC(C)C(=O)NC(c1ccccc1)c1cc([N+](=O)[O-])c2cccnc2c1O", "note": "(stereo not drawn)", "inhibition": -2.27}, {"compound": "COc1cccc(C(NC(C)=O)c2ccc3cccnc3c2O)c1", "note": "(stereo not drawn)", "inhibition": 9.73}, {"compound": "CCCC(=O)NC(c1cccs1)c1cc(Cl)c2cccnc2c1O", "note": "(stereo not drawn)", "inhibition": -5.84}, {"compound": "CC(=O)NC(c1ccc2ccccc2c1)c1ccc2cccnc2c1O", "note": "(stereo not drawn)", "inhibition": 56.5}, {"compound": "CCCCC(=O)NC(c1cccs1)c1cc(Cl)c2cccnc2c1O", "note": "(stereo not drawn)", "inhibition": -0.21}, {"compound": "COc1cccc2cc(CC(=O)c3cc(C)ccc3C)c(=O)oc12", "inhibition": -3.13}, {"compound": "CCOc1ccc(NC(=O)CN(C)C(=O)c2ccc3nc(CC)c(CC)nc3c2)cc1OCC", "inhibition": -9.1}, {"compound": "CC(C)C[C@H](NC(=O)c1nc[nH]c1C(=O)NCCCCCNC(=O)OC(C)(C)C)C(=O)OCc1ccccc1", "inhibition": -4.74}, {"compound": "Cc1ccc(S(=O)(=O)N2CCN(C(=O)CC(C)C)CC2)cc1", "inhibition": 3.71}, {"compound": "Cc1ccc(NC(=O)Nc2ccon2)cc1Cl", "inhibition": 0.2}, {"compound": "Clc1ccccc1CONc1ncnc2nonc12", "inhibition": -2.15}, {"compound": "CCC(C)(C)NC(=O)Cc1ccc(OC)c(OC)c1", "inhibition": -10.6}, {"compound": "O=Cc1c(F)cccc1N1CCCC1", "inhibition": 8.32}, {"compound": "Cc1cccc(NC(=O)CC2(CC(=O)O)CCCC2)c1", "inhibition": -1.98}, {"compound": "Cc1ccc(C2N(c3ccc(Cl)cc3)C(=O)N3CCCN23)cc1", "note": "(stereo not drawn)", "inhibition": -0.36}, {"compound": "CCOC(=O)COc1cc([N+](=O)[O-])cc2cccnc12", "inhibition": 1.41}, {"compound": "O=[N+]([O-])c1cc2cccnc2c2ncccc12", "inhibition": -10.2}, {"compound": "CN(C)[C@@H]1C(=O)C(C(=O)NCN2CCCC2)=C(O)[C@@]2(O)C(=O)C3=C(O)c4c(O)cccc4[C@@](C)(O)C3CC12", "note": "(stereo partly drawn)", "inhibition": 1.32}, {"compound": "O=C1C(Oc2ccc(Cl)cc2)C(c2ccc3c(c2)OCO3)N1CC1CCCO1", "note": "(stereo not drawn)", "inhibition": -1.66}, {"compound": "COc1ccc(-c2cc(C(F)(F)F)n3nc(C(=O)N4CCN5CCCC5C4)cc3n2)cc1OC", "note": "(stereo not drawn)", "inhibition": 8.34}, {"compound": "CN1C(=O)[C@@H]2[C@H](C1=O)[C@@H]1C(=O)Nc3ccccc3C(=O)N1[C@@H]2c1ccc(F)cc1", "inhibition": 6.12}, {"compound": "CC1Cc2ccccc2N1C(=O)CSc1nnnn1-c1ccc2c(c1)OCCO2", "note": "(stereo not drawn)", "inhibition": 4.49}, {"compound": "C#CCOCCOCCOCCNc1nc(N2CCN(C(=O)CCCCCCCCCCNC(=O)[C@H](CCCCN)n3cc(CCCC(=O)O)nn3)CC2)nc(N2CCN(C(=O)CCCCCCCCCCNC(=O)[C@H](CCCN=C(N)N)n3cc(C[C@@H](C)CC)nn3)CC2)n1", "inhibition": -5.84}, {"compound": "C#CCOCCOCCOCCNc1nc(N2CCN(C(=O)CCCCCCCCCCNC(=O)[C@H](CCCCN)n3cc(CCO)nn3)CC2)nc(N2CCN(C(=O)CCCCCCCCCCNC(=O)[C@H](CCCN=C(N)N)n3cc(C[C@@H](C)CC)nn3)CC2)n1", "inhibition": 25.8}, {"compound": "C#CCOCCOCCOCCNc1nc(N2CCN(C(=O)CCCCCCCCCCNC(=O)[C@H](CCCCN)n3cc(C)nn3)CC2)nc(N2CCN(C(=O)CCCCCCCCCCNC(=O)[C@H](CCCN=C(N)N)n3cc(C[C@@H](C)CC)nn3)CC2)n1", "inhibition": 23.8}, {"compound": "C#CCOCCOCCOCCNc1nc(N2CCN(C(=O)CCCCCCCCCCNC(=O)[C@H](CCCCN)n3cc(C[C@@H](C)CC)nn3)CC2)nc(N2CCN(C(=O)CCCCCCCCCCNC(=O)[C@H](CCCCN)n3cc(C[C@@H](C)CC)nn3)CC2)n1", "inhibition": 20.6}]}]}
